Among all 65,000 compounds or so, about 2,100 (3.2%) showed an effect of 50% or more. The median lay at about -52%. What follows is part of a selection rich in strong results, with near analogues and random picks from the rest.

The test system of the assay is Plasmodium falciparum. Put plainly: Screen against P. falciparum Asexual Blood Stage (ABS), at 5uM. The format is functional, Dd2. As to conditions: tested at 5 uM.
Turning to `c1nc(NCc2cc3n(n2)CCN(C2CCCCC2)C3)c2nc[nH]c2n1`, the INHIBITION was -10.3%. With `CC1(C)CC(n2cc3nc(N4CCOCC4)[nH]cc-3c2=O)CC(C)(C)N1`, the INHIBITION is -53.2%.

On to `Cc1ccc([C@]2(O)CC[C@H]3CN(Cc4ccc(Cl)cc4Cl)C[C@H]32)nc1`, for which the INHIBITION is 66.6%. With `CCOC1COC2(CCN(c3ccccn3)CC2)C1` (centres undefined), the INHIBITION is reported as -0.961%. For `COC(=O)NCC(=O)NCC1(c2c(F)cccc2F)CCCC1`, the INHIBITION is 69.7%. For the compound `Fc1ccc(N2CCCN(c3ccc(Cn4ccnc4)cn3)CC2)cc1`, the INHIBITION is listed as 60.2%. As to `c1cc(CNCc2cccc3c2OCCCO3)cc(Cn2cncn2)c1`, the INHIBITION is 48.9%. The same measure for `CCc1nc(C2CCCN2Cc2cc(C)nc3ccccc23)no1` (centres undefined): -64.8%; for `COc1ccccc1COCC(O)CN(C)Cc1cccc(Cl)c1` (centres undefined): -93.4%. Regarding `N#CC1(C(=O)N2C[C@H](Nc3ncccn3)[C@@H](C3CC3)C2)CCOCC1`, the INHIBITION is -92.4%.

As to `CS(=O)(=O)N1C[C@@H]2COC[C@]2(CN2CCOCC2)C1`, the INHIBITION is -107%. For `Cc1nc(C)n(CC2CCCN2Cc2cc(-c3cccs3)on2)n1` (centres undefined), the INHIBITION is 65.2%. As for `O=C(c1cc(-n2cccn2)ccc1Cl)N1CCC(N2CCCC2=O)CC1`, the INHIBITION is recorded as -100%. On to `COC1[C@@H]2CC[C@H]1CN(c1nc(C)nc3sccc13)C2` (some centres undefined), for which the INHIBITION was -88.3%. Take `CCOCC(=O)N1C[C@@H]2COC[C@]2(c2nc(C)no2)C1`: the INHIBITION is -63.5%. For the compound `CC(C)n1nc(CN2CCCC2)c2c1CN(CC1CC1)CC2`, the INHIBITION worked out at 55.7%. Consider `CC(C)c1nc(CN(C)C(=O)c2cn3ccsc3n2)cs1`, for which the INHIBITION was -43.1%. For the compound `Cc1cnc(N2C[C@H]3CCCC(N(C)Cc4ccccn4)[C@H]3C2)nc1` (some centres undefined), the INHIBITION is on record as -4.92%. In the case of `N#Cc1cccc(S(=O)(=O)N2CCCCC2CCN2CCCC2)c1` (centres undefined), the INHIBITION is listed as -4%.

As to `O=C(c1ccco1)N1CCC2(CCCN(c3ncccn3)C2)C1` (centres undefined), the INHIBITION is listed as -59%. On to `FC(F)(F)C1CCCn2c(CNCc3ccco3)nnc21` (centres undefined), for which the INHIBITION is given as -67%.

For `Cc1ccccc1C1(CNCc2cnc(N3CCOCC3)nc2)CC1`, the INHIBITION is reported as 50.8%.

With `O=C(c1n[nH]c(=O)c2ccccc12)N1CCC(O)(CN2CCOCC2)C1` (centres undefined), the INHIBITION is listed as -74.2%. As to `CCc1cc(=O)[nH]c(-n2nc(C3CC3)cc2NC(=O)C2CC2)n1`, the INHIBITION was -66.5%. Consider `CCN(CC1CN(Cc2cccc(C#N)c2)CCO1)c1cccnn1` (centres undefined), for which the INHIBITION was -83.6%. Regarding `CN(CC(=O)Nc1cnn(-c2ccccc2S(C)(=O)=O)c1)C1CC1`, the INHIBITION was -85.55%.

As for `CC(Cn1ccnc1)NC(=O)NCCc1cccnc1` (centres undefined), the INHIBITION is 30.9%. As to `O=C(c1nn[nH]c1Nc1ccc(Cl)cc1)N1CCCCCC1`, the INHIBITION is recorded as 23.3%.

Consider `OCC1CCN(C[C@@H]2CN(C3Cc4ccccc4C3)C[C@@H]2CO)CC1`, for which the INHIBITION was found to be 66.4%. For `Cc1cc2c(cc1Cl)C=CC1(CCN(C(=O)N3CCOCC3)CC1)O2`, the INHIBITION is listed as -24%. Take `CC(C)(C)NC(=O)c1ccn(COc2ccccc2Cl)n1`: the INHIBITION is recorded as -35.7%. `COc1ccc(CN(C)C(=O)CN2CC(n3cccn3)C2)cc1F`: the INHIBITION was 26.7%. Then `CCOC(=O)C1CCN(C(=O)c2cnn(-c3ccccc3F)c2N)CC1`, with -221%; and `Cc1ccc(CN2CCC3(CC2)CN(c2ccccc2)C(=O)CO3)o1`, with -69%. Turning to `Cn1ccnc1CN1CCN(CCOc2cccc(C#N)c2)CC1`, the INHIBITION was -53.6%.

For `CN1CCN(C2CCN(CCOc3cccc(Cl)c3)CC2)C1=O`, the INHIBITION is reported as -9.24%. Take `Cc1ccc(CN2CCc3c(nnn3C)C2COCc2ccccc2)s1` (centres undefined): the INHIBITION is on record as -109%. Take `COCCN1CCN(CC2CCCCO2)CC1` (centres undefined): the INHIBITION is listed as -67.3%. The same measure for `CC(C)c1nsc(N2CCCOCC2)n1`: -47.6%; for `COc1cc(CN2CCCC2c2cccc(F)c2)cc(OC)c1OC` (centres undefined): 28.2%.

With `CC1CCCN(Cc2c(C3CC3)n(CC(=O)N(C)C)c3ncccc23)C1` (centres undefined), the INHIBITION was determined as -59.9%. With `N#Cc1cn(C2CC2)c(=O)n(CC(O)c2ccc(F)cc2)c1=O` (centres undefined), the INHIBITION was 44.7%. As to `O=C(C1CCOCC1)N1CCO[C@H]2[C@H](Oc3ccccn3)CC[C@@H]21`, the INHIBITION is on record as -53.1%. Then `Cc1cccc(CNC2CCCc3c2cnn3Cc2ccccc2)c1` (centres undefined), with 65.9%. As to `NC(=O)c1cn2cc(-c3ccccc3Cl)n(CC3CC3)c(=O)c2n1`, the INHIBITION is -27.5%. Then `Cc1nn(C)c2c(NC3CCCC3)nc(C3CC3)nc12`, with -18.7%; and `N#CCCN(C(=O)CN1CCCC1Cc1ccccc1)c1ccccc1` (centres undefined), with 22.1%; and `O=C(CN1CCCC(Cn2cncn2)C1)NCCCc1ccccc1` (centres undefined), with -62.6%.

In the case of `Cc1cccc(CN2CCC3(CCN(Cc4ccccn4)C3)C2=O)c1` (centres undefined), the INHIBITION is given as 27.8%. In the case of `Cc1[nH]c2ccc(CNc3cc(C(=O)NC(C)C)ccn3)cc2c1C`, the INHIBITION is listed as -115%.

Regarding `COc1cc(C)sc1C(=O)NCCC(=O)N(C)Cc1ccccc1`, the INHIBITION amounted to 59.3%. The same measure for `COc1cc(Oc2cnc3ccccc3n2)ccc1CN1CCCC1`: 59%; for `CN(Cc1noc(C(C)(C)C)n1)Cc1ccccc1N1CCCC1`: 16.2%. Then `CCN(CC)CC1CN(Cc2ccco2)Cc2nccn2C1` (centres undefined), with -52.4%.

For the origin of these results see ChEMBL document CHEMBL4513216, “Probing the Open Global Health Chemical Diversity Library for Multistage-Active Starting Points for Next-Generation Antimalarials” (ACS Infect Dis, 2020).
